Measurements taken from PubChem BioAssay (EPA / NIEHS).
Active and inactive are the calls of the source. How the source made its calls: active means hit-call score of the fitted dose curve at least 0.9, where 1 is the maximum; inactive means score below 0.9.

What was measured:
[1] = CEETOX_H295R_PROG: CeeTox H295R High-throughput Steroidogenesis Assay for Progesterone (PROG) (AID 2283442); conditions: actives raise or lower the signal;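 on AC50: human H295R adrenal cells primed with 10 µM forskolin before dosing; progesterone secreted into medium by H295R cells measured by HPLC-MS/MS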
How it was run: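 Steps: seed H295R cells and let them adhere overnight; prime 48 h with 10 uM forskolin; dose with compound in DMSO at 0.1% final for 48 h; extract medium steroids with MTBE; measure progesterone by LC-MS/MS. MTT viability was run in the same wells.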

[2] = read-out: Tumor necrosis factor receptor superfamily member 6 (Homo sapiens) (UniProt P25445); experiment: LTEA_HepaRG_FAS: Life Technologies and Expression Analysis (LTEA) Assay for Fas cell surface death receptor (FAS) using HepaRG (AID 2283447); conditions: mRNA level, 48 h; actives raise or lower the signal
How it was run: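 Differentiated HepaRG cells in serum-free induction medium were exposed 48 h to 8 half-log concentrations up to 100 uM in 0.5% DMSO, in duplicate. FAS mRNA was measured by qRT-PCR normalised to ACTB, GAPDH and POLR2A; bidirectional fit versus DMSO.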

[3] = read-out: Fatty acid synthase (Homo sapiens) (UniProt P49327); experiment: LTEA_HepaRG_FASN: Life Technologies and Expression Analysis (LTEA) Assay for Fatty Acid Synthase (FASN) using HepaRG (AID 2283448); conditions: mRNA level, 48 h; actives raise or lower the signal;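 further: differentiated human HepaRG liver cells in serum-free induction medium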
How it was run: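 Cells were plated, cultured 48 h, switched to serum-free induction medium, then dosed in duplicate (max 100 uM, half-log dilutions, 0.5% DMSO) for 48 h. RNA was then isolated and FASN quantified by qRT-PCR.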

[4] = read-out: Cyclin D2 (CCND2), CCND2 (gene 894); experiment: LTEA_HepaRG_CCND2: Life Technologies and Expression Analysis (LTEA) Assay for Cyclin D2 (CCND2) using HepaRG (AID 2283449); conditions: mRNA level, 48 h; actives raise or lower the signal;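 further: CCND2 transcript measured by TaqMan qRT-PCR and normalised to three housekeeping genes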
How it was run: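 HepaRG, 48 h dosing, 8-pt half-log curve from 100 uM, 0.5% DMSO; duplicate wells. Readout: CCND2 transcript by microfluidic qRT-PCR, housekeeping-normalised; bidirectional fit vs DMSO baseline.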

[5] = read-out: Cyclin Dependent Kinase Inhibitor 1A (CDKN1A), CDKN1A (gene 1026); experiment: LTEA_HepaRG_CDKN1A: Life Technologies and Expression Analysis (LTEA) Assay for Cyclin Dependent Kinase Inhibitor 1A (CDKN1A) using HepaRG (AID 2283450); conditions: mRNA level, 48 h; actives raise or lower the signal
How it was run: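 Read-out is CDKN1A mRNA by TaqMan qRT-PCR, normalized to three housekeeping genes and fitted in both directions against the DMSO baseline. Human HepaRG cells were treated 48 h with test chemicals up to 100 uM in half-log steps, 0.5% DMSO.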

[6] = read-out: Cyclin D1 (CCND1), CCND1 (gene 595); experiment: LTEA_HepaRG_CCND1: Life Technologies and Expression Analysis (LTEA) Assay for Cyclin D1 (CCND1) using HepaRG (AID 2283451); conditions: mRNA level, 48 h; actives raise or lower the signal;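 on AC50: differentiated human HepaRG liver cells in serum-free induction medium; TaqMan qRT-PCR transcript level normalised to ACTB GAPDH and POLR2A housekeeping genes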
How it was run: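 HepaRG plated 48 h, medium switched to serum-free induction medium, chemicals added in duplicate (top 100 uM, half-log steps, 0.5% DMSO) for 48 h, cells lysed, RNA measured by TaqMan qRT-PCR.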

[7] = read-out: flavin-containing dimethylaniline monooxygenases 3 (FMO3), FMO3 (gene 2328); experiment: LTEA_HepaRG_FMO3: Life Technologies and Expression Analysis (LTEA) Assay for flavin-containing dimethylaniline monooxygenases 3 (FMO3) using HepaRG (AID 2283453); conditions: mRNA level, 48 h; actives raise or lower the signal;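 on AC50: differentiated human HepaRG liver cells in serum-free induction medium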
How it was run: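 FMO3 transcript quantified by TaqMan qRT-PCR against three housekeeping genes after 48 h chemical exposure of HepaRG cells. Eight-point half-log series, top 100 uM, 0.5% DMSO vehicle; phenobarbital 1mM induction control; up- or down-regulation fitted.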

[8] = read-out: CFLAR gene, CFLAR (gene 8837); experiment: LTEA_HepaRG_CFLAR: Life Technologies and Expression Analysis (LTEA) Assay for CFLAR gene using HepaRG (AID 2283455); conditions: mRNA level, 48 h; actives raise or lower the signal
How it was run: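 qRT-PCR read-out (Fluidigm/TaqMan) of CFLAR mRNA, normalized to three housekeeping genes, in differentiated human HepaRG cells after 48 h chemical exposure; 8-point half-log series from 100 uM in 0.5% DMSO; bidirectional curve fitting versus DMSO.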

[9] = read-out: Forkhead box O1 (FOXO1), FOXO1 (gene 2308); experiment: LTEA_HepaRG_FOXO1: Life Technologies and Expression Analysis (LTEA) Assay for Forkhead box O1 (FOXO1) using HepaRG (AID 2283456); conditions: mRNA level, 48 h; actives raise or lower the signal
How it was run: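 HepaRG, 48 h exposure, 8-pt half-log series from 100 uM in 0.5% DMSO, duplicates; Fluidigm qRT-PCR mRNA, housekeeping-normalised; bidirectional fit vs DMSO baseline.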

[10] = read-out: growth arrest and DNA damage 45 (GADD45A), GADD45A (gene 1647); experiment: LTEA_HepaRG_GADD45A: Life Technologies and Expression Analysis (LTEA) Assay for growth arrest and DNA damage 45 (GADD45A) using HepaRG (AID 2283458); conditions: mRNA level, 48 h; actives raise or lower the signal
How it was run: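 Transcript induction or loss, quantified by TaqMan qRT-PCR against three housekeeping genes, is the read-out. HepaRG cells received chemicals for 48 h across eight half-log concentrations from 100 uM in 0.5% DMSO; gain and loss fitted relative to DMSO.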

[11] = read-out: Forkhead box O3 (FOXO3), FOXO3 (gene 2309); experiment: LTEA_HepaRG_FOXO3: Life Technologies and Expression Analysis (LTEA) Assay for Forkhead box O3 (FOXO3) using HepaRG (AID 2283459); conditions: mRNA level, 48 h; actives raise or lower the signal
How it was run: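 qRT-PCR readout of FOXO3 transcript, normalized to three housekeeping genes (ACTB, GAPDH, POLR2A); gain or loss fitted against 0.5% DMSO vehicle. HepaRG cells, 48 h chemical exposure, 8-point half-log series, top 100 uM.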

[12] = read-out: ABC Transporter (ABCB1), ABCB1 (gene 5243); experiment: LTEA_HepaRG_ABCB1: Life Technologies and Expression Analysis (LTEA) Assay for ABC Transporter (ABCB1) using HepaRG (AID 2283460); conditions: mRNA level, 48 h; actives raise or lower the signal
How it was run: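 HepaRG, 48 h exposure, 8-pt half-log series from 100 uM, 0.5% DMSO vehicle, duplicates. Readout: ABCB1 transcript by Fluidigm TaqMan qRT-PCR, housekeeping-normalized; bidirectional curve fit vs DMSO baseline.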

[13] = read-out: growth arrest and DNA damage 45 (GADD45B), GADD45B (gene 4616); experiment: LTEA_HepaRG_GADD45B: Life Technologies and Expression Analysis (LTEA) Assay for growth arrest and DNA damage 45 (GADD45B) using HepaRG (AID 2283461); conditions: mRNA level, 48 h; actives raise or lower the signal
How it was run: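 HepaRG, ~100,000 cells/well, 48 h plating; serum-free induction medium; cpd 100 uM top, half-log x8, 0.5% DMSO, duplicate, 48 h; lysis in RLT, RNA isolation, qRT-PCR; norm ACTB/GAPDH/POLR2A; bidirectional fit vs DMSO.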

[14] = read-out: ABC Transporter (ABCC3), ABCC3 (gene 8714); experiment: LTEA_HepaRG_ABCC3: Life Technologies and Expression Analysis (LTEA) Assay for ABC Transporter (ABCC3) using HepaRG (AID 2283462); conditions: mRNA level, 48 h; actives raise or lower the signal
How it was run: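 Human HepaRG, 48 h dosing, 8-pt half-log series from 100 uM, 0.5% DMSO vehicle, duplicates. ABCC3 mRNA by TaqMan qRT-PCR, housekeeping-normalized; bidirectional curve fit vs DMSO.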

[15] = read-out: ABC Transporter (ABCB11), ABCB11 (gene 8647); experiment: LTEA_HepaRG_ABCB11: Life Technologies and Expression Analysis (LTEA) Assay for ABC Transporter (ABCB11) using HepaRG (AID 2283463); conditions: mRNA level, 48 h; actives raise or lower the signal
How it was run: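 HepaRG, 48 h exposure, 8-pt half-log CRC top 100 uM, 0.5% DMSO vehicle, duplicates. Readout: TaqMan qRT-PCR of ABCB11 mRNA, housekeeping-normalized (ACTB/GAPDH/POLR2A). Bidirectional fit vs DMSO baseline.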

[16] = read-out: ABC Transporter (ABCC2), ABCC2 (gene 1244); experiment: LTEA_HepaRG_ABCC2: Life Technologies and Expression Analysis (LTEA) Assay for ABC Transporter (ABCC2) using HepaRG (AID 2283464); conditions: mRNA level, 48 h; actives raise or lower the signal
How it was run: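 HepaRG, 48 h post-plating; serum-free induction medium; cpd 8-pt, 100 uM top, half-log, 0.5% DMSO, duplicate, 48 h. Readout: ABCC2 mRNA by qRT-PCR, norm. ACTB/GAPDH/POLR2A. Bidirectional fit vs DMSO baseline.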

[17] = read-out: Broad substrate specificity ATP-binding cassette transporter ABCG2 (Homo sapiens) (UniProt Q9UNQ0); experiment: LTEA_HepaRG_ABCG2: Life Technologies and Expression Analysis (LTEA) Assay for ABC Transporter (ABCG2) using HepaRG (AID 2283465); conditions: mRNA level, 48 h; actives raise or lower the signal
How it was run: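 HepaRG, 48 h exposure, 8-pt half-log series from 100 uM, 0.5% DMSO vehicle, duplicates. Readout: ABCG2 transcript by qRT-PCR (Fluidigm array), housekeeping-normalized; bidirectional curve fit relative to DMSO baseline.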

[18] = read-out: ATP-citrate lyase (ACLY), ACLY (gene 47); experiment: LTEA_HepaRG_ACLY: Life Technologies and Expression Analysis (LTEA) Assay for ATP-citrate lyase (ACLY) using HepaRG (AID 2283466); conditions: mRNA level, 48 h; actives raise or lower the signal
How it was run: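 qRT-PCR readout of ACLY transcript after 48 h chemical treatment of HepaRG cells; expression normalized to three housekeeping genes. Eight-point half-log series, highest 100 uM, 0.5% DMSO vehicle. Gain or loss fitted against DMSO baseline.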

[19] = read-out: Peroxisomal acyl-coenzyme A oxidase 1 (ACOX1) gene, ACOX1 (gene 51); experiment: LTEA_HepaRG_ACOX1: Life Technologies and Expression Analysis (LTEA) Assay for Peroxisomal acyl-coenzyme A oxidase 1 (ACOX1) gene using HepaRG (AID 2283467); conditions: mRNA level, 48 h; actives raise or lower the signal
How it was run: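 HepaRG, 48 h chemical exposure, 8-pt half-log series from 100 uM top, 0.5% DMSO vehicle, duplicates. Readout: ACOX1 mRNA by Fluidigm qRT-PCR, housekeeping-normalized; bidirectional fit vs DMSO baseline.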

[20] = CEETOX_H295R_TESTO: CeeTox H295R High-throughput Steroidogenesis Assay for Testosterone (TESTO) (AID 2283457); conditions: actives raise or lower the signal;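 on AC50: cells exposed to chemicals for 48 h before medium collection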
How it was run: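 H295R, passage ≤10, 48 h dosing; media extracted with MTBE → HPLC-MS/MS for testosterone; 7-pt standard curve sets LLOQ/ULOQ; bidirectional fit vs DMSO; MTT viability same wells.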

Measured: AC50

Chain of Broad substrate specificity ATP-binding cassette transporter ABCG2 (Homo sapiens) (Q9UNQ0 whole entry, looked up): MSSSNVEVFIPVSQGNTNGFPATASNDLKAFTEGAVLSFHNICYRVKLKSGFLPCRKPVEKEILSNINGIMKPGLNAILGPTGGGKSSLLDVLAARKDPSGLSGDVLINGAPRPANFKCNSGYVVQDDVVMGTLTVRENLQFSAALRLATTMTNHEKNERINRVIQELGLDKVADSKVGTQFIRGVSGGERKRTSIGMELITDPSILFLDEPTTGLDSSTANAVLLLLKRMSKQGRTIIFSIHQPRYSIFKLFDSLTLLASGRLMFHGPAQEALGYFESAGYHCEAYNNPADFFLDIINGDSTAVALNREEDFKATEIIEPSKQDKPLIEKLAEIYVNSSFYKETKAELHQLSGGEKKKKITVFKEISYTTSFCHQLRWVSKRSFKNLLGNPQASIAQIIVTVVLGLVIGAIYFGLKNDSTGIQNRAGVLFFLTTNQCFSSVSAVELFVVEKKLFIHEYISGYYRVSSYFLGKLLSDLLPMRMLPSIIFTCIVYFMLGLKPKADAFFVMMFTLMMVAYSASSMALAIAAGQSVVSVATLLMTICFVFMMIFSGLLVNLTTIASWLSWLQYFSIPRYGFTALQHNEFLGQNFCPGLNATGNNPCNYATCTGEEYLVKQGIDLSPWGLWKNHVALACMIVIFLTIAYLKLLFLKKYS
Chain of Fatty acid synthase (Homo sapiens) (P49327 whole entry, looked up): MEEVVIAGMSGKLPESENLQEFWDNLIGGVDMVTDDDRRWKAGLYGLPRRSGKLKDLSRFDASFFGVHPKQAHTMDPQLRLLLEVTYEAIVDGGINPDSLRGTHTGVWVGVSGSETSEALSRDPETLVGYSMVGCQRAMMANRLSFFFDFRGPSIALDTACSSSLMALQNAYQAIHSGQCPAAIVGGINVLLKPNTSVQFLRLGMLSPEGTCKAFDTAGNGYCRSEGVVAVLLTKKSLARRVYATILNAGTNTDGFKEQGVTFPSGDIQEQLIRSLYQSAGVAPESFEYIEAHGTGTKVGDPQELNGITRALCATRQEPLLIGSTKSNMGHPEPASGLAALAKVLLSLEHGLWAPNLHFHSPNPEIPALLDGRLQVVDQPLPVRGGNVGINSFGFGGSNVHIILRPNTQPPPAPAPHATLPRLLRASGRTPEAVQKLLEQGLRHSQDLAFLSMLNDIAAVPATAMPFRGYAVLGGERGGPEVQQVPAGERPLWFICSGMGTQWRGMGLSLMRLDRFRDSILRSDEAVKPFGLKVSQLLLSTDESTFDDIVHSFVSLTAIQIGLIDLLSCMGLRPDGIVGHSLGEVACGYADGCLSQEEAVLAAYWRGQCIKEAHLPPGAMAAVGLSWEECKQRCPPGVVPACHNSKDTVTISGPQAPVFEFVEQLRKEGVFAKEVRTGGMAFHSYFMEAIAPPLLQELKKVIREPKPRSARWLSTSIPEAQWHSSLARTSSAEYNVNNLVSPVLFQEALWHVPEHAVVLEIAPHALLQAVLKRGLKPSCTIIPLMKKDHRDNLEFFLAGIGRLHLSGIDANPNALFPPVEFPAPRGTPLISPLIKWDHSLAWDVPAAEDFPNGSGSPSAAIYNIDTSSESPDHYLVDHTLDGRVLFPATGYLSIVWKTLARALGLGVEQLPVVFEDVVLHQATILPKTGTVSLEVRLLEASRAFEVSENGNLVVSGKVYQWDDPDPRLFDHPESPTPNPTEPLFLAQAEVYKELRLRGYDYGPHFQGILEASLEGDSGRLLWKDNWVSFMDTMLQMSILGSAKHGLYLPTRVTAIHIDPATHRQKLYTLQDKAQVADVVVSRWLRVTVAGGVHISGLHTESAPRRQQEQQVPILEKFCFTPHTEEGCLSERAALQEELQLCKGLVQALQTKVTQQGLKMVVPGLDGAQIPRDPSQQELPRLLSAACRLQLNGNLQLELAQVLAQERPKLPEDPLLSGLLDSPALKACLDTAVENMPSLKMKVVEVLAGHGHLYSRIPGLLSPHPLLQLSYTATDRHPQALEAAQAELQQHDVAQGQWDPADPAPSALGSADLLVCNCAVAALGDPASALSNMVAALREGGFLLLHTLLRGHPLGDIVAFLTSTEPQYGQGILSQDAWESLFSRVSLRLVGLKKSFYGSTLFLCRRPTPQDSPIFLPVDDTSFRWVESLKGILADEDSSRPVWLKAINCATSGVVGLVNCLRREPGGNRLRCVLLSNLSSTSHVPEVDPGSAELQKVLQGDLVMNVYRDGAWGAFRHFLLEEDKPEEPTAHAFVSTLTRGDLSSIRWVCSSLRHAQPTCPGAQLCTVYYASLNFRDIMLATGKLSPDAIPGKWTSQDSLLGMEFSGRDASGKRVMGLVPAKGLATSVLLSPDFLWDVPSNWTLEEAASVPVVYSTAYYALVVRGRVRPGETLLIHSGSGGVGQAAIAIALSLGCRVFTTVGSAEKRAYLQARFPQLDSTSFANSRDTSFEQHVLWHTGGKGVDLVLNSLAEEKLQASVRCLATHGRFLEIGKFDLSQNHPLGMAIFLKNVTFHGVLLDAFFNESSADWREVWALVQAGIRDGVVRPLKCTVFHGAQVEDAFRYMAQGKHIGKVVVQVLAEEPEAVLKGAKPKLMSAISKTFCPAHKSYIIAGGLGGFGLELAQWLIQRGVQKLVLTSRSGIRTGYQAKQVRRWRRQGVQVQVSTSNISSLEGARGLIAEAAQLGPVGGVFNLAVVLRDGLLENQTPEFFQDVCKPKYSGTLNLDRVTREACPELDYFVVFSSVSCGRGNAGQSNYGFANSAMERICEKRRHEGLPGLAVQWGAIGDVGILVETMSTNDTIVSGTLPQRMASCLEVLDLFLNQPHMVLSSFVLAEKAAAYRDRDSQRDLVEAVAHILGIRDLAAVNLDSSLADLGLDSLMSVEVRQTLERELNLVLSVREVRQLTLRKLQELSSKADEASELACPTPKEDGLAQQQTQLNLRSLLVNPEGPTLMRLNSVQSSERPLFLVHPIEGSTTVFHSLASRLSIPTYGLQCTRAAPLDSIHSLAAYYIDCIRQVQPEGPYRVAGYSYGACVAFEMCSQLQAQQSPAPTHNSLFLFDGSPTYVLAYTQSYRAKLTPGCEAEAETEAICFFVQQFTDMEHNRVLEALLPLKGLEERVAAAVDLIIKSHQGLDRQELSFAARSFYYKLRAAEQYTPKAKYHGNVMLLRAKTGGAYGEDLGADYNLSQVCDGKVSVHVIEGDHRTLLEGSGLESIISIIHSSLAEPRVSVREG

C[C@@H]1C[C@@H]([C@H](O)CC2CC(=O)NC(=O)C2)C(=O)[C@@H](C)C1
active: [3] 4.28 µM | [5] 13.2 µM | [6] 3.34 µM | [7] 25.9 µM | [8] 13.4 µM | [10] 50 µM | [11] 34.3 µM | [12] 83.5 µM | [13] 22.3 µM | [14] 0.921 µM | [15] 4.26 µM | [16] 27.3 µM | [17] 10.4 µM | [18] 9.23 µM | [19] 50 µM
inactive: [1] | [2] | [4] | [9]

Nc1ccc(-c2ccc(N)c(Cl)c2)cc1Cl
inactive: [1]

NNC(=S)NN
active: [1] 50 µM

C[C@]12CC[C@H](O)CC1=CC[C@@H]1[C@@H]2CC[C@]2(C)C(=O)CC[C@@H]12
inactive: [1]

CC12CC1(C)C(=O)N(c1cc(Cl)cc(Cl)c1)C2=O (configuration not stated)
active: [3] 5.61 µM | [20] 25.4 µM | [12] 8.58 µM | [15] 6.92 µM | [19] 13.1 µM
not listed: [10]
inactive: all other assays above

O=C(Cc1ccccc1)c1ccccc1
active: [1] 45.9 µM

COP(=O)(OC)O/C(=C\Cl)c1cc(Cl)c(Cl)cc1Cl
inactive: [1] | [20]

O=C(Nc1ccc2[nH]ccc2c1)c1cc2cc(F)ccc2n1Cc1cccc(F)c1
inactive: [2] | [5] | [8] | [9] | [11] | [13] | [14] | [18]
active: [1] 4.84 µM | [3] 24.3 µM | [6] 39.5 µM | [7] 26.3 µM | [10] 20.7 µM | [12] 90.3 µM | [15] 38.1 µM | [16] 78.2 µM | [17] 32.2 µM | [19] 63.1 µM
